Source: PubChem BioAssay
HP1b chromo inh = inhibitors of HP1-beta chromodomain binding to methylated histone tails; P83916; AlphaScreen HP1-beta / biotin-H3K9me3 peptide binding; Potency, µM (titrated, usually from 114 µM), for inactives: at the highest dose activity change, negative = inhibition, most hits filed as inhibitors; 390,000 tested, 0.56% active; AID 540317; note: nearly all actives have a fitted effect of over 70% in size
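AlphaScreen: HP1-beta (50 nM) preformed 30 min with biotin-H3(1-18)K9me3 peptide (50 nM) in PBS pH 7.4, 0.01% Tween-20. Compound added for 30 min at RT, then streptavidin donor/nickel chelate acceptor beads (10 ug/mL) for 30 min.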
G9a inh = G9a (human) methyltransferase inhibition; Q96KQ7; G9a H3K9 monomethylation, AlphaScreen, 2 h; Potency, µM (doses to about 102 µM), without a hit: at the highest dose activity, negative = inhibition, usual class: inhibitors; 350,000 tested, 8.8% active; AID 504332; note: % is set by controls: 0 for no effect and ±100 for the full control effect; nearly all actives have a fitted effect of over 75% in size
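Methyltransferase reactions run at room temperature for 2 h (20 nM enzyme, 500 nM biotin-H3K9 peptide, 20 uM SAM) after a 15 min compound preincubation; product detected by AlphaScreen beads and anti-H3K9me1 antibody.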
JMJD2A Tudor = JMJD2A Tudor domain (human) inhibition. Potency, µM (doses to about 114 µM), inactives show top-dose activity change, negative = inhibition, most hits filed as inhibitors. 390,000 tested, 4.4% active. AlphaScreen JMJD2A-Tudor / H3K4me3 peptide binding. AID 504339. O75164; note: % is set by controls: 0 for no effect and ±100 for the full control effect; nearly all actives have a fitted effect of over 50% in size
PLK1 PBD inh = inhibitors of human PLK1 polo-box domain binding; P53350; Plk1 PBD binding of FITC phosphopeptide, fluorescence polarization; Potency, µM, for inactives: max response, negative = inhibition, hits mostly inhibitors; 360,000 tested, 2.8% active; note: series mostly up to about 57 µM; % is set by controls: 0 for no effect and ±100 for the full control effect; nearly all actives have a fitted effect of over 65% in size
VDR inhibitor = inhibitors of human vitamin D receptor | Potency, µM, without a hit: max response, negative = inhibition, most hits filed as inhibitors | P11473 | VDR-SRC2-3 peptide fluorescence polarization, 2 h | 400,000 tested, 0.93% active | AID 504847; note: % is set by controls: 0 for no effect and ±100 for the full control effect
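The screen uses fluorescence polarization to detect compounds that interfere with recruitment of the SRC2-3 coactivator peptide to VDR; plates are read after 2 h at room temperature.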
BAZ2B block = blocks human BAZ2B; Q9UIF8; Potency, µM (titrated, usually from 114 µM), without a hit: at the highest dose activity change, negative = inhibition, most hits filed as inhibitors; 360,000 tested, 4.4% active; AlphaScreen BAZ2B-H3K14Ac peptide displacement; note: % is set by controls: 0 for no effect and ±100 for the full control effect; nearly all actives have a fitted effect of over 60% in size
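Compounds, titrated to a top concentration of 110 uM, were incubated 30 min at room temperature with preformed BAZ2B/acetyl-K14 H3 peptide complex (50 nM each). Proximity signal was measured by AlphaScreen after 20 min with beads.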
Active calls of the source: *; ? = inconclusive; · = no result shown; [ ] = dose if it differs, or a comment. Most compounds without a hit are left out; they make up all but 11% or so of the library. Calls come from the whole dose curve; as a rule, active = well fitted curve in the direction sought with a large enough effect; inconclusive = small, poorly fitted or top-dose-only effect, or another doubt; inactive = no such curve, though single readings can be large; an effect the other way counts as inactive or inconclusive. Potency is the fitted concentration of half-maximal effect.

SMILES	HP1b chromo inh	G9a inh	JMJD2A Tudor	PLK1 PBD inh	VDR inhibitor	BAZ2B block
Cc1ccc(/C=c2\sc3nc(-c4ccccc4Br)nn3c2=O)o1	1%	3.5µM*	50µM*	-26%	11%	50µM*
Cc1ccc(N2C(S)=C(C#N)C(=O)NC23CCCCC3)cc1	19%	28µM*	-22%[57.1 µM]	-24%	32µM*	-9%
O=C(NC(c1ccc(Cl)cc1)c1cnccn1)C1CCN(CCCOc2ccccc2)CC1 (stereo not drawn)	·	·	·	-2%	·	·
COC(=O)c1ccccc1NC(=O)c1ccc2c(c1)CCN2S(=O)(=O)c1ccc(C)cc1	21%	-3%[59 µM]	-18%	·	1%	-2%
CC(=O)Nc1ccc(S(=O)(=O)NC2C3(C)CCC(C3)C2(C)C)cc1 (stereo not drawn)	23%	26%[59 µM]	-9%	-11%	-13%	-1%
O=C(O)CCn1c(SCc2ccccc2)nc2ccccc21	12%	-34%[59 µM]	-8%	2%	-9%	6%
CSCC[C@H](NC(=O)OC(C)(C)C)C(=O)NCC1CCC(C(=O)N[C@@H](Cc2ccccc2)C(=O)O)CC1 (stereo partly drawn)	22%	7%	1%	7%	-4%	-3%
CCCCCOC(=O)Nc1ccc(S(=O)(=O)Nn2cnnc2)cc1	-2%	10%[59 µM]	89µM*	?	-11%	-2%
Cc1cc(C)n(-c2nc3ccccc3nc2Nc2ccc(Cl)c(C(=O)OC(C)C)c2)n1	121%	61%[59 µM]	50%	·	-4%	34%
O=C(NCc1ccccn1)Nc1ccc2c(c1)OCO2	14%	-30%[59 µM]	14%	-3%	-2%	4%
CC1CCc2c(sc(NC(=O)c3ccccc3)c2C(=O)Nc2ccccc2)C1 (stereo not drawn)	29%	-7%[59 µM]	5%	·	-18%	1%
Cc1cc2c(s1)c1cnn(Cc3cccc(F)c3F)c(=O)c1n2C	·	·	-12%	·	·	·
N#Cc1nc(NCCCO)nc(Nc2ccccc2)n1	·	·	-24%	·	·	·
Cc1cc(NC(=O)/C=C/c2ccco2)ccc1NC(=O)c1ccccc1	28%	?	-10%	-6%	14%	-28%
CCN(CC)c1ccc(N=C2C=CC(=O)C=C2NC(C)=O)cc1	25µM*	·	10µM*	-16%	71µM*	·
CSc1nsc(SCC(=O)Nc2ccc(OC(C)=O)cc2)n1	52%	-26%	1%	0%	-1%	-7%
CC(=O)c1ccc(Oc2nc(C)nc3c2oc2ccccc23)cc1	20%	6%[59 µM]	-8%	·	2%	-3%
O=S(=O)(c1ccccc1)N1CCC2(CC1)CN(c1ccccn1)C2	·	46%[12.7 µM]	·	·	-14%	·
CC(=O)c1ccc(C(=O)Nc2ccc(N3CCOCC3)cc2)cc1	14%	5%[59 µM]	-6%	-2%	26%	·
Cc1occc1C(=O)N1CCN(C(c2ccccc2)c2ccccc2)CC1	3%	40µM*	?	-11%	-5%	?
O=C1C(CCCNC(=S)NCc2ccccc2)NC(=S)N1Cc1ccccc1 (stereo not drawn)	-3%	50µM*	-31%	-7%	-14%	?
Cc1ccc(NC(=S)c2nc3ccccc3[nH]2)c(C)c1	?	?	?	?	-2%	28µM*
O=C(C1CCN(CCCc2ccccc2)CC1)N1CCCCC1	?	20µM*	0.89µM*	-9%	-23%	?
COc1ccc2c(c1)c(C(O)CN1CCN(Cc3ccc4c(c3)OCO4)CC1)c(C)n2C (stereo not drawn)	?	50µM*	56µM*	-15%	-6%	?
O=C(COc1ccc(Cl)cc1)NCc1ccc(F)cc1	-3%	0%	?	27µM*	-23%	8%
SMILES	HP1b chromo inh	G9a inh	JMJD2A Tudor	PLK1 PBD inh	VDR inhibitor	BAZ2B block
Cc1cc(C)c(S(=O)(=O)ON2C(=O)c3ccccc3C2=O)cc1C	?	·	56µM*	5.3µM*	32µM*	?
CCOc1cc(C(=O)NCc2ccc(-c3nc4ccccc4o3)cc2)cc(OCC)c1OCC	14%	28µM*	-3%	-11%	3%	1%
CCCCCc1cc(=O)oc2c(C(CCN3CCCC(C)C3)c3ccc4c(c3)OCO4)c(OC)cc(OC)c12 (stereo not drawn)	-7%	?	?	-1%	-19%	32µM*
O=C(CN1C(=O)NC(Cc2c[nH]c3ccccc23)C1=O)Nc1cccc(S(=O)(=O)N2CCCCCC2)c1 (stereo not drawn)	-14%	?	?	-2%	-7%	?
COc1ccc(C(=O)c2ccccc2O)c(O)c1	37%	0%[59 µM]	-16%	-2%	-29%	6%
C[C@H](NC(=O)c1nc[nH]c1C(=O)NCC(=O)OCc1ccccc1)c1ccccc1	24%	17%	-32%	-1%	0%	7%
COC(=O)c1ccc(CSc2nc3ccc(S(N)(=O)=O)cc3[nH]2)cc1	5%	6%	-19%	-6%	7%	?
C[N+](C)(C)CCOC(=O)C1(c2ccccc2)CCCC1	?	3.5µM*	-29%[11.4 µM]	?	-9%	1%
CCC(C)NC(=O)c1cc(-c2ccc3c(c2)OCO3)on1 (stereo not drawn)	27%	17%	8%	2%	9%	8%
S=c1[nH]nc(COc2ccccc2)n1/N=C/c1c(Cl)cccc1Cl	5%	2µM*	-11%	?	16%	2%
CCN(CC#CCC1(O)c2ccccc2-c2ccccc21)CCO	-4%	-11%[0.0925 µM]	89µM*	-3%	6%	?
CCCN1C(=O)/C(=C/c2c(NCCCOCC)nc3c(C)cccn3c2=O)SC1=S	32%	-37%[59 µM]	-4%	13%	-10%	6%
O=C(CSc1ccc(Cl)cc1)N1CCCC1	15%	3%[59 µM]	?	24µM*	?	0%
c1ccc(CCCCN2C(Nc3ccccc3)=NC[C@@H]2Cc2ccccc2)cc1	24%	23%[2.33 µM]	-34%	-12%	-10%	1%
COc1ccc(CC(=O)NC(C)c2nnc(SCCOc3ccc(OC)cc3)n2C)cc1 (stereo not drawn)	15%	19%[59 µM]	-16%	-6%	11%	3%
Cc1c2c(nc3ccccc13)OCC2	8%	79µM*	-17%	-11%	-2%	24%
CC(C)(C)C1CCc2c(sc3nc(SCC(=O)O)nc(N)c23)C1 (stereo not drawn)	14%	28µM*	-12%	?	-6%	-13%
CCOC(=O)c1cccc(NC(=O)Cn2ncc3c4ccccc4n(Cc4ccccc4)c3c2=O)c1	11%	-1%[59 µM]	?	·	4%	2%
COc1cc(/C=C(\C#N)C(=O)N2CCCCC2)ccc1O	42%	7%[59 µM]	-2%	5%	2%	-4%
